About 7,900 targets were measured; listed, in parts, are those with a hit and a random draw of the rest. About 0.6% of all pairs of compound and target were hits. Values without a mark were called inactive.
Columns and labels:
Assay in all cases: log2 fold change, soluble protein after heating vs DMSO (PISA); higher = thermal stabilisation; K562 cells, 10 uM, 30 min; active = over 0.2 and 3.5 SD of the protein, either way, in both replicates (recomputed)
erlotinib = compound: C#Cc1cccc(Nc2ncnc3cc(OCCOC)c(OCCOC)cc23)c1 [erlotinib]
Summary of the method: (§1)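 Aliquots of K562 cells (2×10^6 cells/mL) treated with 10 μM compound for 30 min were heated for 3 min over 48°C-58°C. After pooling and extraction in PBS with 0.5% NP-40 at 4°C, soluble protein from a 21,000xg, 90 min spin was quantified by TMTpro 16plex LC-MS/MS with channel sums equalised. Thermal stability is expressed against control samples, from duplicates, as a log2 fold change.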

[1] = compound: C/C(=N\NC(=O)C1=CC(=CC=C1)S(=O)(=O)N2CCOCC2)/C3=C(C=CC(=C3)Cl)O
Summary of the method: as §1

[2] = compound: C1=CC(=C(C=C1Cl)C2=NC3=NC=CN=C3C(=N2)NC4=CC=NC=C4)F
Summary of the method: as §1

[3] = compound: C1=CC(=CC=C1C2=NC3=C(N2)C=C(C=C3)C(=O)N)OC4=CC=C(C=C4)Cl
Summary of the method: as §1

[4] = compound: C1=CC2=C(C=CC(=C2)/C=C\3/C(=O)NC(=NCC4=CC=CS4)S3)N=C1
Summary of the method: as §1

[5] = compound: C1=CC2=NC=CN=C2C=C1/C=C/3\C(=O)NC(=O)S3
Summary of the method: as §1

[6] = compound: C1=CC=C(C=C1)C2=NC(=C(N2)C3=CC=NC=C3)C4=CC(=C(C=C4)Cl)O
Summary of the method: as §1

[7] = compound: C1=CC=C2C(=C1)C3=NNC4=CC=CC(=C43)C2=O
Summary of the method: as §1

[8] = compound: C1CCN(C1)C(=O)NC2=CC=CC(=C2)NC3=NC=C(C(=N3)NCCC4=CN=CN4)Br
Summary of the method: as §1

[9] = compound: C1CN(CCC1(CC2=CC=C(C=C2)Cl)N)C3=NC=NC4=C3C=CN4
Summary of the method: as §1

UniProt O96011, sequence (O96011 whole entry, looked up, change not shown): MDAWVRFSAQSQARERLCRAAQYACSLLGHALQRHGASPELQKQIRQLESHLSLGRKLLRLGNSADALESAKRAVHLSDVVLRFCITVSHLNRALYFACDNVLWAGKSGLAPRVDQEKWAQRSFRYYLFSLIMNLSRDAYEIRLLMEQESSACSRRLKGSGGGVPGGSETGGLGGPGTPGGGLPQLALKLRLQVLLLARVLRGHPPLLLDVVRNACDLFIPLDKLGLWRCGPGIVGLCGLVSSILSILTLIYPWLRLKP
UniProt Q15365, sequence (Q15365 whole entry, looked up): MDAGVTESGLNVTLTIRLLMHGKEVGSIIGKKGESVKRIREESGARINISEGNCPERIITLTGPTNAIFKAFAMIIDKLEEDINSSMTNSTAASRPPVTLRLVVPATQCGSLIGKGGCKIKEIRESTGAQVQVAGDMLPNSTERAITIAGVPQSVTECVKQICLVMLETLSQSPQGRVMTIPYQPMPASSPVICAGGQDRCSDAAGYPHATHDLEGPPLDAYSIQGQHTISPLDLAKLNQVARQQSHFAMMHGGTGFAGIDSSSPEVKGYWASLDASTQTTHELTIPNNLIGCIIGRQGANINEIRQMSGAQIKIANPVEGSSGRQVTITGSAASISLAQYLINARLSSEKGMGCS
UniProt Q9BRP1, sequence (Q9BRP1 whole entry, looked up): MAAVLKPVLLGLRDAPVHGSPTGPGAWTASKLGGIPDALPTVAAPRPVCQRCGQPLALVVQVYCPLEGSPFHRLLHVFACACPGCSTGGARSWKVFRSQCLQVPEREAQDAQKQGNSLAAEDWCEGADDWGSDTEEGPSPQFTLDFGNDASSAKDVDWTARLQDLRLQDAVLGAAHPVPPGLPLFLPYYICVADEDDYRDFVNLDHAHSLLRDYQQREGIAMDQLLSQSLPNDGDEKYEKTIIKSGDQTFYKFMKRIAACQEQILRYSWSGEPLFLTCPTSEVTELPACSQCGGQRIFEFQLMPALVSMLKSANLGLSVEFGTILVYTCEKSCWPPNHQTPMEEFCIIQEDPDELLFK
UniProt P14618, sequence (P14618 whole entry, looked up): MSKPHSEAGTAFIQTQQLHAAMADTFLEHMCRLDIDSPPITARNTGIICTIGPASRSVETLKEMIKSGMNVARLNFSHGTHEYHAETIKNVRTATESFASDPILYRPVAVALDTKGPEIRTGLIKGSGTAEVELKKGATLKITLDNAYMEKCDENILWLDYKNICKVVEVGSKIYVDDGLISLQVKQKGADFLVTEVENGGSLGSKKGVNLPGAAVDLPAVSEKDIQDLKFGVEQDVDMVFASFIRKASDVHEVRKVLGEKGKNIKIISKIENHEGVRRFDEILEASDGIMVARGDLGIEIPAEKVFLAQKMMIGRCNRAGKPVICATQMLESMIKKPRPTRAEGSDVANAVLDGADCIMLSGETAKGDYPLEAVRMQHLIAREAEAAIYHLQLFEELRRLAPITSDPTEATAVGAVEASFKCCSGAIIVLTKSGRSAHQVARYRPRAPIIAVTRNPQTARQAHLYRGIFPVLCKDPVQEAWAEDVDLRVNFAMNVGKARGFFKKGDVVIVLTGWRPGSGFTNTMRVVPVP
UniProt Q8NBL1, sequence (Q8NBL1 whole entry, looked up): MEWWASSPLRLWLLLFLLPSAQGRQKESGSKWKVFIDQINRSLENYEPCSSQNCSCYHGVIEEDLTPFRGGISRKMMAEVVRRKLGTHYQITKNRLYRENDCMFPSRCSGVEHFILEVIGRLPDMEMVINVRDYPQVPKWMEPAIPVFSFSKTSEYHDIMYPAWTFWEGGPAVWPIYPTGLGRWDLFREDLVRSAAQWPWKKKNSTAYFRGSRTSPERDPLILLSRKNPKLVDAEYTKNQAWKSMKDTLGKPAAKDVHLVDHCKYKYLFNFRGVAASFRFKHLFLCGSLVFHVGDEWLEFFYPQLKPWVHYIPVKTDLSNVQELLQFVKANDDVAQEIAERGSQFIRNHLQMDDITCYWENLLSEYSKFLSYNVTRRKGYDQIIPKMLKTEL
UniProt P0CAP2, sequence (P0CAP2 whole entry, looked up): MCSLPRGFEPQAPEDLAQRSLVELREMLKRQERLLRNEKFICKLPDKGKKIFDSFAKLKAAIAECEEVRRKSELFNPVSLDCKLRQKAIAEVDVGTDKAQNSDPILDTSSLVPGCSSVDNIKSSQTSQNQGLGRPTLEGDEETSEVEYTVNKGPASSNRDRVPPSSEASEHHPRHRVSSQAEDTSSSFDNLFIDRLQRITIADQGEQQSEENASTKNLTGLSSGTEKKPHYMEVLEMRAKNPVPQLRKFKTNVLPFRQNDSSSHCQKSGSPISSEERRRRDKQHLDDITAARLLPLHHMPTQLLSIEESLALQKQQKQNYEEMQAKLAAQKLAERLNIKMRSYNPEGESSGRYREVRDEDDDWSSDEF
UniProt Q15008, sequence (Q15008 whole entry, looked up): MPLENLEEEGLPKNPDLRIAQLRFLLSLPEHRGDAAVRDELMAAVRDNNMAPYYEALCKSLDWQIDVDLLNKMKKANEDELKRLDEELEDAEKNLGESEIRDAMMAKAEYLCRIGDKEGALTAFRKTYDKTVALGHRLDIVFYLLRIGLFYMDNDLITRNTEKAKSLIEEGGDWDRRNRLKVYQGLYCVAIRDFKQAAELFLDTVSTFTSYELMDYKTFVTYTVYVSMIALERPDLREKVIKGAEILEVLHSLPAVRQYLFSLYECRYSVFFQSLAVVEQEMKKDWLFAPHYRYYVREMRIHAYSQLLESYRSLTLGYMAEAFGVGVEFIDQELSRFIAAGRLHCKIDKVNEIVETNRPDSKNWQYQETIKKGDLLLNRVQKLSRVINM
UniProt O60678, sequence (O60678 whole entry, looked up): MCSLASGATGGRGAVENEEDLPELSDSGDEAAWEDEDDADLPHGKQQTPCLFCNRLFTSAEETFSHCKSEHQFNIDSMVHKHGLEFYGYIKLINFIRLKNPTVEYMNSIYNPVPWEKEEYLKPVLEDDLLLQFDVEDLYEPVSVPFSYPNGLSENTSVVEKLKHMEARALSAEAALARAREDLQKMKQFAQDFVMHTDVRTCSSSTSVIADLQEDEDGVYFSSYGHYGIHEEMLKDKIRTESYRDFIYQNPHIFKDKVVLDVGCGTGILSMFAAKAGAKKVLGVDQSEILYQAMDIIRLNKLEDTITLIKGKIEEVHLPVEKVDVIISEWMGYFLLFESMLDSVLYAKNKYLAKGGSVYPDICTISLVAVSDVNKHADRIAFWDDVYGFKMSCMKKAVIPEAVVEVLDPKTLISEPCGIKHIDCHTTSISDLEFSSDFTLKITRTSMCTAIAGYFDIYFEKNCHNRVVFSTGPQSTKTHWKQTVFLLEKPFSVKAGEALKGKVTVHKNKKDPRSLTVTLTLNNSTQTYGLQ
UniProt O00232, sequence (O00232 whole entry, looked up): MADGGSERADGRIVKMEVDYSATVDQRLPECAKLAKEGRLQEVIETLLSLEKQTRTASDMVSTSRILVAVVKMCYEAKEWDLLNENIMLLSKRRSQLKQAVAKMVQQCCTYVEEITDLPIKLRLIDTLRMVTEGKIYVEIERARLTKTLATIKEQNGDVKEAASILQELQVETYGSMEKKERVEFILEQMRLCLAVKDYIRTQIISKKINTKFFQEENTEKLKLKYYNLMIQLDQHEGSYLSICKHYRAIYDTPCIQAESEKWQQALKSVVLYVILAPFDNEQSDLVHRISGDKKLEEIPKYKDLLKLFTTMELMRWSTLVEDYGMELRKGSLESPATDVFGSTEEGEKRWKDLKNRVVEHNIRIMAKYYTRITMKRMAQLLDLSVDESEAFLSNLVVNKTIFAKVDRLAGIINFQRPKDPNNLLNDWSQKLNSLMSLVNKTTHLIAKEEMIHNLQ
UniProt Q8NEB9, sequence (Q8NEB9 whole entry, looked up): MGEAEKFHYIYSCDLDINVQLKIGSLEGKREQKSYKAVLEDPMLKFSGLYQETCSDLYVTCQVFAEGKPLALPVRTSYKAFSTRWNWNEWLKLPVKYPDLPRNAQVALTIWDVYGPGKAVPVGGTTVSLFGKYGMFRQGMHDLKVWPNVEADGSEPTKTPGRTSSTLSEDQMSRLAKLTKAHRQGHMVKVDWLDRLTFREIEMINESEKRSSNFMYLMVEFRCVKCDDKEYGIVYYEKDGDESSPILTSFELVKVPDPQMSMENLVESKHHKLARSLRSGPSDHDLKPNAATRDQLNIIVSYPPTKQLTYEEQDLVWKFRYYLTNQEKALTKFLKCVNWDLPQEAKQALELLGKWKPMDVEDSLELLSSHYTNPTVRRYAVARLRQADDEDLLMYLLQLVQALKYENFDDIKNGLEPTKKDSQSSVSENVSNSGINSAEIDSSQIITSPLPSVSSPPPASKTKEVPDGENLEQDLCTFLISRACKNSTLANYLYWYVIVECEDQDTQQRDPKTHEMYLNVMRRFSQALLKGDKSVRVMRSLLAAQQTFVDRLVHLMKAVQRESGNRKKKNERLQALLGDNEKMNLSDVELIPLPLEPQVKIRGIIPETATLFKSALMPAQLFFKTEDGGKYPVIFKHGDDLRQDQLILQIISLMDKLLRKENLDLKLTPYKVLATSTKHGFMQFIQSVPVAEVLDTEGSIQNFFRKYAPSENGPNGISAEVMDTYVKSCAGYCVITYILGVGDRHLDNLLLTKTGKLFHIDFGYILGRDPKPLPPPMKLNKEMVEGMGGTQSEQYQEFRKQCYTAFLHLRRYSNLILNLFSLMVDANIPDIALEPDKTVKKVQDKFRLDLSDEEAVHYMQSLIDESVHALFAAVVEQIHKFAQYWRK
UniProt Q9BRX2, sequence (Q9BRX2 whole entry, looked up): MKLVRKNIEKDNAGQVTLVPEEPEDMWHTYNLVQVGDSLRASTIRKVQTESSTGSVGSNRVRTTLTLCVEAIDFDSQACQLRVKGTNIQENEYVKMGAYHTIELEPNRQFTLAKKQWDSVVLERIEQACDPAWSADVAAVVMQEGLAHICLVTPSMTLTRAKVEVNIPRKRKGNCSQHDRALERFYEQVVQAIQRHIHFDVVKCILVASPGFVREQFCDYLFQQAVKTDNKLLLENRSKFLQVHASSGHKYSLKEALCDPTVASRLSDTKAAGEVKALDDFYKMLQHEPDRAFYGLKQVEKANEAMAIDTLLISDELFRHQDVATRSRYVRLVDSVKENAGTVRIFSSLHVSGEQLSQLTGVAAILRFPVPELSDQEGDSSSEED

Target | log2 fold change (erlotinib) | log2 fold change [1] | log2 fold change [2] | log2 fold change [3] | log2 fold change [4] | log2 fold change [5] | log2 fold change [6] | log2 fold change [7] | log2 fold change [8] | log2 fold change [9]
POLR2B (UniProt P30876) | -0.008 | -0.014 | -0.025 | 0.024 | -0.006 | 0.047 | 0.045 | 0.009 | 0.068 | -0.063
PCBP1 (UniProt Q15365) | -0.009 | 0.092 | 0.062 | -0.031 | 0.011 | -0.002 | 0.057 | 0.031 | -0.034 | 0.002
PKM (UniProt P14618) | 0.008 | -0.005 | 0.052 | 0.003 | 0.002 | -0.003 | -0.016 | -0.011 | -0.006 | 0.029
PEX11B (UniProt O96011) | 0.016 | 0.058 | 0.162 | -0.001 | 0.056 | 0.087 | 0.142 | -0.012 | -0.097 | 0.041
PSMD8 (UniProt P48556) | -0.045 | -0.096 | -0.046 | 0.023 | -0.027 | -0.031 | 0.036 | 0.039 | 0.055 | -0.031
PRKAB2 (UniProt O43741) | -0.054 | 0.29 | 0.103 | 0.032 | -0.022 | -0.115 | 0.203 | 0.144 | -0.218 | 0.064
PBX2 (UniProt P40425) | 0.111 | 0.076 | 0.055 | 0.007 | 0.009 | -0.039 | 0.091 | -0.098 | -0.036 | -0.269
PKN2 (UniProt Q16513) | 0.067 | 0.073 | -0.019 | -0.075 | 0.076 | -0.075 | 0.07 | -0.031 | -0.033 | -0.209
PRMT3 (UniProt O60678) | -0.056 | 0.147 | 0.03 | 0.027 | 0.066 | 0.011 | 0.028 | -0.003 | -0.01 | -0.089
PRG4 (UniProt Q92954) | 0.002 | -0.109 | 0.011 | -0.085 | 0.15 | 0.024 | -0.139 | -0.171 | -0.143 | 0.031
PDCD2L (UniProt Q9BRP1) | -0.051 | 0.226 | 0.128 | 0.03 | 0.006 | -0.03 | -0.078 | -0.001 | -0.071 | -0.036
PLCL1 (UniProt Q15111) | 0.136 | -0.122 | 0.117 | 0.095 | -0.042 | 0.007 | 0.098 | 0.051 | 0 | -0.376
RAB11FIP1 (UniProt Q6WKZ4) | 0.004 | 0.074 | 0.078 | -0.039 | 0.02 | -0.004 | 0.031 | 0.009 | -0.049 | 0.027
PIP4P2 (UniProt Q8N4L2) | 0.014 | -0.066 | 0.026 | 0.039 | 0.009 | 0.145 | 0.063 | -0.002 | 0.014 | -0.007
PSMD6 (UniProt Q15008) | -0.024 | -0.041 | -0.042 | 0.017 | -0.056 | -0.007 | 0.09 | 0.053 | 0.002 | 0.016
PPP1R12A (UniProt O14974) | 0.004 | 0.044 | 0.023 | 0.023 | -0.188 | 0 | 0.035 | -0.067 | -0.074 | -0.485 (active)
PDS5B (UniProt Q9NTI5) | -0.023 | 0.002 | 0.001 | 0.043 | 0.092 | 0.12 | 0.061 | 0.013 | -0.302 | -0.287
PIK3C3 (UniProt Q8NEB9) | -0.005 | -0.004 | -0.157 | -0.005 | 0.011 | 0.087 | -0.007 | 0.048 | -0.024 | 0.06
POLR2M (UniProt P0CAP2) | -0.042 | -0.033 | -0.054 | 0.004 | 0.05 | 0.055 | 0.041 | -0.009 | 0.017 | -0.024
PSMD12 (UniProt O00232) | -0.064 | 0 | -0.017 | -0.003 | -0.023 | -0.016 | 0.009 | 0.066 | -0.042 | -0.049
PIK3R1 (UniProt P27986) | 0.01 | 0.033 | 0.025 | 0.048 | 0.036 | 0.14 | -0.022 | -0.027 | -0.024 | 0.05
PSMC5 (UniProt P62195) | -0.116 | -0.044 | -0.029 | 0.021 | -0.022 | -0.03 | -0.007 | 0.019 | 0.021 | -0.032
PIP4K2B (UniProt P78356) | 0.16 | -0.022 | 0.082 | -0.083 | 0.017 | 0.244 | 0.104 | 0.096 | 0.13 | 0.037
PELO (UniProt Q9BRX2) | 0.153 | 0.017 | -0.108 | 0.074 | 0.105 | -0.104 | 0.079 | 0.021 | -0.097 | -0.058
PIK3CB (UniProt P42338) | 0.07 | 0.018 | 0.002 | -0.022 | 0.081 | 0.09 | 0.032 | 0.014 | -0.016 | 0.004
PYGB (UniProt P11216) | -0.047 | -0.022 | -0.003 | 0.087 | 0.11 | 0.008 | -0.011 | 0.039 | 0.009 | -0.028
PDCD4 (UniProt Q53EL6) | 0.107 | -0.041 | 0.14 | -0.051 | 0.16 | 0.145 | 0.072 | 0.108 | 0.024 | 0.027
POGLUT1 (UniProt Q8NBL1) | 0.006 | -0.046 | -0.041 | -0.004 | 0.055 | 0.026 | 0.167 | -0.013 | -0.007 | -0.041
PSPC1 (UniProt Q8WXF1) | -0.024 | 0.014 | -0.036 | 0.043 | -0.008 | 0.004 | -0.101 | -0.141 | -0.033 | -0.061
PDE12 (UniProt Q6L8Q7) | -0.023 | 0.018 | 0.052 | 0.027 | 0.001 | -0.008 | -0.015 | 0.054 | -0.04 | 0.026
